Sampled rows, rich in hits. Any-hit rate of the full collection: about 9.5%.
NS1 function inh: influenza NS1 inhibition; Potency, µM (highest dose often 46.1 µM); actives 0.4% (n = 270,000); calls by dose curve; also: actives are rising curves; nearly all actives have a fitted effect of over 50% in size
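Read-out: OD600 growth recovery of NS1-expressing budding yeast. Cells grown overnight at 30C in -URA glucose medium, washed, resuspended and diluted 1:100 in 2% galactose assay medium, pH 6.0. Same strain lacking NS1 served as positive control.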
SARS PLP yeast: inhibitors of SARS-CoV papain-like protease in yeast. S. cerevisiae expressing SARS-CoV PLpro, growth rescue. Potency, µM (series often up to 32.9 µM), usual class: activators. actives 0.19% (n = 330,000). AID 485353; calls by dose curve; also: nearly all actives have a fitted effect of over 55% in size
RE007 growth inh: less growth of the S. pombe RE007 Vpr strain; S. pombe RE007 Vpr strain, BacTiter-Glo ATP luminescence, 24 h; Potency, µM (doses to about 92.2 µM), usual class: inhibitors; actives 0.21% (n = 360,000); AID 651644; active = well fitted falling curve with a large enough effect; inconclusive = small, poorly fitted or top-dose-only effect; inactive = no such curve, though single readings can be large or run the other way; also: nearly all actives have a fitted effect of over 50% in size
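Fission yeast strain RE007, carrying one chromosomally integrated HIV-1 vpr copy, was seeded at OD 0.01 in PMG+AL medium with 23 nL pinned compound. After 24 h at 30 °C and 99% humidity, viability was read by BacTiter-Glo luminescence.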
Pf growth 96h: P. falciparum growth inhibition at 96 hours | P. falciparum luciferase reporter growth, 96 h | Potency, µM (series often up to 28.7 µM), hits mostly inhibitors | actives 6.9% (n = 320,000) | AID 504834
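Erythrocytes infected with luciferase-expressing P. falciparum were dispensed at 2% hematocrit and 0.05% parasitemia (final), then incubated with compounds 96 hours at 37 C in 5% CO2. Luminescence after detection reagent addition reported growth.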
Pf growth 48h: P. falciparum growth inhibition at 48 hours (one generation); P. falciparum luciferase growth in erythrocytes, 48 h; Potency, µM (titrated, usually from 28.7 µM), hits mostly inhibitors; actives 5.9% (n = 310,000)
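Firefly luciferase activity from engineered P. falciparum reports growth; inhibitors lower the luminescent signal. Cultures contained 2% hematocrit erythrocytes at 0.1% final parasitemia.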
Hits are given with their value; n = inactive; u = inconclusive; x = no result given. Unless noted, calls follow the shape of the dose curve; as a rule, active = well fitted inhibition curve with a large enough effect; inconclusive = small, poorly fitted or top-dose-only effect, or another doubt; inactive = no such curve, though single readings can be large or run the other way.

SMILES	NS1 function inh	SARS PLP yeast	RE007 growth inh	Pf growth 96h	Pf growth 48h
Cc1cnc(NC(=O)c2cccc(S(=O)(=O)N3CCOCC3)c2)s1	x	n	n	u	n
CCOC(=O)c1sc(NC(=O)Cn2nnc3sc4c(c3c2=O)CCC(C(C)(C)C)C4)nc1C (stereo unspecified)	n	n	n	n	9.3µM
COc1ccc2c(c1)nc(-c1cccc(Br)c1)c(=O)n2C(c1ccccn1)c1nc2ccccc2[nH]1 (stereo unspecified)	x	x	n	x	x
COc1ccc(-c2noc(CCCC(=O)O)n2)cc1	n	n	n	x	u
CC(=O)c1c(C)[nH]c(C(=O)Nc2cc(C)cc(C)c2)c1C	n	n	n	5.86µM	x
COc1ccc(C(=O)Nc2ccccc2N2CCN(C(=O)C(C)C)CC2)cc1Cl	n	n	n	n	12µM
Cc1cc(C)n2nc(C(=O)OCC(=O)N(C)C3CCCCC3)nc2n1	x	n	n	n	n
Cc1cccc(-c2nnc(-c3cccc(NC(=O)Cc4cccs4)c3)o2)c1	n	n	n	10µM	u
COc1cccc(/C=N/Nc2nc3ccccc3[nH]2)c1OC	n	n	n	10.4µM	u
C=CCn1c(Sc2ncc([N+](=O)[O-])s2)n[nH]c1=O	n	n	u	10µM	u
Cc1nnc(Sc2nc(Sc3nnc(C)s3)nc(N3CCN(C)CC3)n2)s1	n	x	x	x	x
Cc1nc(N2CCC(C)CC2)c2c(C)c(C(=O)Nc3cccc(C(F)(F)F)c3)sc2n1	x	n	n	n	u
COc1ccc(Cl)cc1N(C(C)=O)c1nc(C)cc(C)c1C#N	n	n	n	n	n
Cc1cc(C)nc(SCCS(=O)(=O)Cc2ccccc2)n1	n	n	n	n	n
CCCCNC(=O)c1ccc(SCC(=O)N(CC)CC)c([N+](=O)[O-])c1	x	n	n	1.04µM	n
CCC(=O)Nc1ncnc2ncn(C(=O)CC)c12	n	x	x	x	x
COc1ccc(C(C(=O)NC2CCCCC2)N(CC2CCCO2)C(=O)C2COc3ccccc3O2)cc1OC (stereo unspecified)	n	n	n	n	12µM
CC(C)N1CC(COc2ccc(Cl)cc2Cl)OC1=O (stereo unspecified)	n	n	n	n	n
Cc1ccc2c(c1)c(N=O)c(O)n2Cc1ccc(Cl)cc1	n	n	n	n	12µM
OCC1(CCOc2ccccc2)CCN(Cc2ccccc2C(F)(F)F)CC1	n	n	n	8.28µM	n
Cc1ccc(OCCCn2cc(C#N)c3ccccc32)cc1	n	n	n	n	n
CCCCCCSc1ccc([C@@H]2[C@@H]3C(=O)N(C)C(=O)[C@@H]3[C@]3(C(=O)OC)CCCCN23)cc1OC	x	n	n	5.9µM	3.3µM
N#Cc1cccnc1N1CCN(C(c2ccnc3ccccc23)c2nnnn2-c2ccc3c(c2)OCCO3)CC1 (stereo unspecified)	x	x	n	x	x
COC(=O)c1cc2sc(Cl)cc2n1Cc1nc(-c2ccccc2)oc1C	n	n	n	8.28µM	x
CCCC(=O)N1CCC1(C)C(=O)Nc1ccc2nccnc2c1 (stereo unspecified)	x	x	n	x	x
SMILES	NS1 function inh	SARS PLP yeast	RE007 growth inh	Pf growth 96h	Pf growth 48h
Cc1cccc(N(Cc2cc3ccccc3[nH]c2=O)S(=O)(=O)c2ccccc2)c1	n	n	n	10µM	15µM
COC(=O)c1ccc(NS(=O)(=O)c2cc(-c3cc(C)no3)ccc2OC)cc1	n	n	n	n	u
CC(=O)Nc1ccc(Sc2ncccc2C(=O)Nc2ccc(OC(F)(F)F)cc2)cn1	u	n	n	u	13.1µM
CC(C)(C)C1CCC(N2CCN(c3ccccc3)CC2)CC1 (stereo unspecified)	n	n	n	u	n
CN1OC[C@@H]2CN(C(=O)NC3CCCCC3)[C@H](c3ccc(N4CCCCC4)cc3)C[C@@H]21	x	x	n	x	x
COC(=O)c1ccc(OCC2c3cc(OC)c(OC)cc3CCN2C(=O)c2ccco2)cc1 (stereo unspecified)	n	n	n	u	15µM
CCc1nc(C)ccc1OC(=O)C12CC3CC(CC(C3)C1)C2	n	n	n	0.59µM	n
CCOC(=O)c1cc2c(c(-c3ccccc3)n1)[C@@H](CCO)N(S(=O)(=O)C(C)(C)C)C2	x	x	n	x	x
Cc1nn(-c2ccccc2)c(Cl)c1CN(C(=O)CCl)c1cccc2ccccc12	n	n	n	u	3.7µM
COCCCNCCOc1ccc(C(C)(C)c2ccccc2)cc1	n	n	n	u	n
CCCC(NCC(=O)Nc1cc(S(=O)(=O)N2CCOCC2)ccc1OC)c1ccccc1 (stereo unspecified)	x	n	n	12µM	12µM
CCOC(=O)C1CCN(C(=O)C2CCN(c3nnc(-n4cccc4)s3)CC2)CC1	n	n	n	n	u
Cc1cccc(C(=O)NNC(=O)c2ccc3ccccc3c2)c1	x	x	n	x	x
COc1cccc2cc(C(=O)c3ccc([N+](=O)[O-])cc3)oc12	u	n	n	15µM	n
CC(C)(C)C(=O)NC(=S)N1CCCC1	n	n	n	n	n
